Laboratory results: PubChem BioAssay (EPA / NIEHS)
Records with an inconclusive call do not appear. Activity calls are given as the source filed them. Rule for the calls, unless noted: active = hit-call score of the fitted dose curve at least 0.9, where 1 is the maximum; inactive = score below 0.9.

Key:
[1] = molecular target: human Retinoid X Receptor beta (RXRb), RXRB (gene 6257) (UniProt P28702); test: ATG_RXRb_TRANS: Attagene TRANS-FACTORIAL HepG2 Assay for human Retinoid X Receptor beta (RXRb) (AID 2283013; active = hit-call score of the fitted dose curve at least 0.9, where 1 is the maximum)
Sequence of human Retinoid X Receptor beta (RXRb), RXRB (gene 6257) (P28702 whole entry, looked up, the tested form may be a part): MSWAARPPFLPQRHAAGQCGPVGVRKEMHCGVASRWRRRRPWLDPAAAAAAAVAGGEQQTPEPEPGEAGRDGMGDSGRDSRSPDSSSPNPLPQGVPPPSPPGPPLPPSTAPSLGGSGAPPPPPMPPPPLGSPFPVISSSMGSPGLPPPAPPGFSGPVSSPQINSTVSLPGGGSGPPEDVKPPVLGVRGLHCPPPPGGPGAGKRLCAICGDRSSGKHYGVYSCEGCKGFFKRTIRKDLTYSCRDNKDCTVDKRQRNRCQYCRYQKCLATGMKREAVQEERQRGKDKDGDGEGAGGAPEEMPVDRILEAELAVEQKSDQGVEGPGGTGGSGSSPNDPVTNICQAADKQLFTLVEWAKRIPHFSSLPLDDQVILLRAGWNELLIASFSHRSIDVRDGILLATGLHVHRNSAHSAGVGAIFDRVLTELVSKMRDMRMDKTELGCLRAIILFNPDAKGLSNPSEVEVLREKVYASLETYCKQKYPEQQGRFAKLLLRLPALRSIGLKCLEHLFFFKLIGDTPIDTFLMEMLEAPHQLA
In short: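 HepG2 cells transiently transfected with multiplexed reporter units driven by GAL4-UAS and exogenous chimeric NR-Gal4 proteins; treated 24 h. Reporter mRNA measured by RT-PCR, 6-FAM labelling and capillary electrophoresis; gain-of-signal fitted versus DMSO baseline.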

[2] = molecular target: human Thyroid Receptor alpha (THRa1), THRA (gene 7067) (UniProt P10827); test: ATG_THRa1_TRANS: Attagene TRANS-FACTORIAL HepG2 Assay for human Thyroid Receptor alpha (THRa1) (AID 2283014; active = hit-call score of the fitted dose curve at least 0.9, where 1 is the maximum)
Sequence of human Thyroid Receptor alpha (THRa1), THRA (gene 7067) (P10827 whole entry, looked up, the tested form may be a part): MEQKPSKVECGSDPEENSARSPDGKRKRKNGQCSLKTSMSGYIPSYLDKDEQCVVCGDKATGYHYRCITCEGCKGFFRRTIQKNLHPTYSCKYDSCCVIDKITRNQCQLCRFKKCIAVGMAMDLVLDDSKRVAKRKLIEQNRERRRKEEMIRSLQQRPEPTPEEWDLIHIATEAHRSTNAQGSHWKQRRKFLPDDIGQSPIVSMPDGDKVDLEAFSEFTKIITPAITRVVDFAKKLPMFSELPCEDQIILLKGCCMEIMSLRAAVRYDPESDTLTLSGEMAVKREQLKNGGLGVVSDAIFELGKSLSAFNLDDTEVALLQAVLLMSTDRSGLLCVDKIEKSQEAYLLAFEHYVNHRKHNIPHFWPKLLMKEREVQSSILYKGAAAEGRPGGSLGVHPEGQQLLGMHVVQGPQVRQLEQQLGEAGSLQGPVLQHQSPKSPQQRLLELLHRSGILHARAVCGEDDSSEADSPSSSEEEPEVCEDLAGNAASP
In short: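 Transient HepG2 transfection, NR-Gal4 chimera driving GAL4-UAS reporters; 24 h compound exposure; total RNA, oligo(dT) RT, PCR, fluorescent primer extension, capillary electrophoresis. Upward direction vs DMSO control.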

[3] = read-out: E-selectin (Homo sapiens) (UniProt P16581); test: BSK_3C_Eselectin: BioMAP Diversity Plus: 3C Assay for Eselectin Biomarker Activity (AID 2283015); details: primary human endothelial cells (HUVEC); actives raise or lower the signal
In short: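 HUVEC, 3C stimulation; compound exposure 24 h; E-selectin by ELISA; gain- or loss-of-signal fitted bidirectionally vs DMSO baseline.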

[4] = read-out: Interleukin-1 alpha (IL1a), IL1A (gene 3552); test: BSK_BE3C_IL1a: BioMAP Diversity Plus: BE3C Assay for Interleukin-1 alpha (IL1a) Biomarker Activity (AID 2283016); details: primary human bronchial epithelial cells; actives raise or lower the signal
In short: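 Human primary bronchial epithelial cells (BE3C system) were dosed with compound and IL-1a measured by ELISA 24 h later. Activity was fitted bidirectionally against DMSO baseline; cytotoxicity was tracked in parallel cultures by SRB total-protein staining.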

[5] = read-out: Monocyte Chemoattractant Protein-1 (MCP1), CCL2 (gene 6347); test: BSK_3C_MCP1: BioMAP Diversity Plus: 3C Assay for Monocyte Chemoattractant Protein-1 (MCP1) Biomarker Activity (AID 2283017); details: primary human endothelial cells (HUVEC); actives raise or lower the signal
In short: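 HUVEC, 3C system; 24 h chemical exposure; MCP-1 by ELISA; bidirectional curve fit vs DMSO baseline.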

[6] = read-out: Monocyte Chemoattractant Protein-1 (MCP1), CCL2 (gene 6347); test: BSK_4H_MCP1: BioMAP Diversity Plus: 4H Assay for Monocyte Chemoattractant Protein-1 (MCP1) Biomarker Activity (AID 2283018); details: primary human endothelial cells (HUVEC); actives raise or lower the signal
In short: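 Human umbilical vein endothelial cells (4H system) dosed with chemical; MCP-1 measured by ELISA 24 h after dosing. Bidirectional curve fitting against DMSO negative control as baseline; parallel SRB total-protein staining tracks overt cytotoxicity.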

[7] = read-out: Human Leukocyte Antigen - DR isotype (HLADR), HLA-DRA (gene 3122); test: BSK_3C_HLADR: BioMAP Diversity Plus: 3C Assay for Human Leukocyte Antigen - DR isotype (HLADR) Biomarker Activity (AID 2283019); details: primary human endothelial cells (HUVEC); actives raise or lower the signal
In short: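 HUVEC, 3C stimulation, 24 h post-dose; HLA-DR by ELISA; bidirectional curve fit vs DMSO baseline; gain or loss of signal scored.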

[8] = read-out: Interleukin-8 (IL8), CXCL8 (gene 3576); test: BSK_3C_IL8: BioMAP Diversity Plus: 3C Assay for Interleukin-8 (IL8) Biomarker Activity (AID 2283020); details: primary human endothelial cells (HUVEC); actives raise or lower the signal
In short: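 Primary human umbilical vein endothelial cells (3C system) were exposed to test chemical for 24 h, then IL-8 was quantified by ELISA. Responses were fitted bidirectionally against DMSO vehicle as baseline.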

[9] = read-out: Monokine induced gamma interferon (MIG), CXCL9 (gene 4283); test: BSK_3C_MIG: BioMAP Diversity Plus: 3C Assay for Monokine induced gamma interferon (MIG) Biomarker Activity (AID 2283021); details: primary human endothelial cells (HUVEC); actives raise or lower the signal;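 for AC50: MIG protein level measured by immunoassay in the treated endothelial cultures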
In short: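 Primary human umbilical vein endothelial cells in the 3C system were exposed to chemical for 24 h, after which MIG was quantified by ELISA. Activity was fitted bidirectionally against DMSO as negative control and baseline.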

[10] = BSK_3C_SRB: Viability Assessment in the BioMAP Diversity Plus: 3C Assay (AID 2283023); details: primary human endothelial cells (HUVEC);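 note: cells read 24 h after compound dosing; fitted both ways against DMSO so a hit may be signal rise or drop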
In short: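 HUVEC, 24 h post-dose; 10% TCA fix, 0.1% SRB stain, A560 nm. Bidirectional curve fit vs DMSO negative control.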

[11] = read-out: Matrix Metallopeptidase 1 (MMP1), MMP1 (gene 4312); test: BSK_BE3C_MMP1: BioMAP Diversity Plus: BE3C Assay for Matrix Metallopeptidase 1 (MMP1) Biomarker Activity (AID 2283024); details: primary human bronchial epithelial cells; actives raise or lower the signal
In short: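 Primary human bronchial epithelial cells were dosed with test chemicals, and MMP1 levels were measured by ELISA 24 h later. Data were fitted bidirectionally against DMSO as the negative control and activity baseline.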

[12] = read-out: Pselectin, SELP (gene 6403); test: BSK_4H_Pselectin: BioMAP Diversity Plus: 4H Assay for Pselectin Biomarker Activity (AID 2283026); details: primary human endothelial cells (HUVEC); actives raise or lower the signal
In short: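 Primary human umbilical vein endothelial cells were exposed to test chemical for 24 h, then cell-surface P-selectin was quantified by ELISA. Activity was fitted bidirectionally against DMSO as negative control and baseline.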

[13] = BSK_4H_SRB: Viability Assessment in the BioMAP Diversity Plus: 4H Assay (AID 2283027); details: primary human endothelial cells (HUVEC);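 note: cells exposed to compound for 24 h before staining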;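 for AC50: curves fitted both ways versus DMSO so AC50 may be loss or gain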
In short: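 Human umbilical vein endothelial cells were dosed with chemical and, after 24 h, fixed with 10% TCA, stained with 0.1% sulforhodamine B, and read at 560 nm to give total protein as a cytotoxicity measure. Bidirectional fitting relative to DMSO control.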

[14] = BSK_BE3C_SRB: Viability Assessment in the BioMAP Diversity Plus: BE3C Assay (AID 2283028); details: primary human bronchial epithelial cells;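 for AC50: fitted both ways so AC50 may mark signal gain or loss versus DMSO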
In short: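 Primary human bronchial epithelium; chemical dosing, 24 h; 10% TCA fix, 0.1% SRB stain, A560; bidirectional fit vs DMSO baseline.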

[15] = read-out: Thrombomodulin, THBD (gene 7056); test: BSK_3C_Thrombomodulin: BioMAP Diversity Plus: 3C Assay for Thrombomodulin Biomarker Activity (AID 2283029); details: primary human endothelial cells (HUVEC); actives raise or lower the signal
In short: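 Primary human umbilical vein endothelial cells (3C system) were exposed to chemical for 24 h, then thrombomodulin levels were measured by ELISA. Activity was fitted bidirectionally against the DMSO negative control as baseline.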

[16] = read-out: Urokinase-type plasminogen activator receptor (uPAR), PLAUR (gene 5329); test: BSK_4H_uPAR: BioMAP Diversity Plus: 4H Assay for Urokinase-type plasminogen activator receptor (uPAR) Biomarker Activity (AID 2283030); details: primary human endothelial cells (HUVEC); actives raise or lower the signal
In short: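 HUVEC, 24 h post-dose; uPAR by ELISA; bidirectional fit vs DMSO baseline.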

[17] = read-out: Human Leukocyte Antigen - DR isotype (HLADR), HLA-DRA (gene 3122); test: BSK_BE3C_HLADR: BioMAP Diversity Plus: BE3C Assay for Human Leukocyte Antigen - DR isotype (HLADR) Biomarker Activity (AID 2283032); details: primary human bronchial epithelial cells; actives raise or lower the signal
In short: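 Human primary bronchial epithelial cells in the BE3C system were exposed to chemicals for 24 h, after which HLA-DR levels were quantified by ELISA. Activity was fitted bidirectionally, gain or loss of signal, against DMSO as negative control and baseline.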

[18] = read-out: Vascular endothelial growth factor receptor 2 (Homo sapiens) (UniProt P35968); test: BSK_4H_VEGFRII: BioMAP Diversity Plus: 4H Assay for Vascular endothelial growth factor receptor 2 (VEGFR2) Biomarker Activity (AID 2283031); details: primary human endothelial cells (HUVEC); actives raise or lower the signal
In short: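 HUVEC (human primary), 4H system; 24 h post-dose; VEGFRII by ELISA; bidirectional curve fit vs DMSO baseline; gain or loss of signal scored.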

[19] = molecular target: human Vitamin D Receptor (VDR), VDR (gene 7421) (UniProt P11473); test: ATG_VDR_TRANS: Attagene TRANS-FACTORIAL HepG2 Assay for human Vitamin D Receptor (VDR) (AID 2283022; active = hit-call score of the fitted dose curve at least 0.9, where 1 is the maximum)
Sequence of human Vitamin D Receptor (VDR), VDR (gene 7421) (P11473 whole entry, looked up, the tested form may be a part): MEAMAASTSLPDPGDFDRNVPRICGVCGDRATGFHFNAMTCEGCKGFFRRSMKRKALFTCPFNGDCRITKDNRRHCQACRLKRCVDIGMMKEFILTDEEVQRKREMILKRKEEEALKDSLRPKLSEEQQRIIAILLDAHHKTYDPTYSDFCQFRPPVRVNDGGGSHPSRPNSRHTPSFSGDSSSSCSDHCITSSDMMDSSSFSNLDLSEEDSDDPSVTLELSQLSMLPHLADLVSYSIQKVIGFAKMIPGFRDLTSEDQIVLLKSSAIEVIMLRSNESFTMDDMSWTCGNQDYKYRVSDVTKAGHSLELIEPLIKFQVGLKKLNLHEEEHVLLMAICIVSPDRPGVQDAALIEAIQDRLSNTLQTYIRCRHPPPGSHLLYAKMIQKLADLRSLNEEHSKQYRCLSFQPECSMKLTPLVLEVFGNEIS
In short: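 RT-PCR/capillary electrophoresis read-out of reporter mRNA induction in transiently transfected HepG2; 24 h dosing; chimeric NR-Gal4 (TRANS format); gain-of-signal fit against DMSO baseline.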

[20] = BSK_3C_Vis: BioMAP Diversity Plus: 3C Assay for Morphology Visualization (AID 2283025); details: primary human endothelial cells (HUVEC);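 note: fitted both ways so gain or loss versus DMSO counts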
In short: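 Human umbilical vein endothelial cells in the 3C system were imaged by light microscopy 24 h after chemical dosing to record cell morphology. Activity was fitted bidirectionally against DMSO as negative control and baseline; the endpoint serves as a background control.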

Measured: AC50

Sequence of E-selectin (Homo sapiens) (P16581 whole entry, looked up): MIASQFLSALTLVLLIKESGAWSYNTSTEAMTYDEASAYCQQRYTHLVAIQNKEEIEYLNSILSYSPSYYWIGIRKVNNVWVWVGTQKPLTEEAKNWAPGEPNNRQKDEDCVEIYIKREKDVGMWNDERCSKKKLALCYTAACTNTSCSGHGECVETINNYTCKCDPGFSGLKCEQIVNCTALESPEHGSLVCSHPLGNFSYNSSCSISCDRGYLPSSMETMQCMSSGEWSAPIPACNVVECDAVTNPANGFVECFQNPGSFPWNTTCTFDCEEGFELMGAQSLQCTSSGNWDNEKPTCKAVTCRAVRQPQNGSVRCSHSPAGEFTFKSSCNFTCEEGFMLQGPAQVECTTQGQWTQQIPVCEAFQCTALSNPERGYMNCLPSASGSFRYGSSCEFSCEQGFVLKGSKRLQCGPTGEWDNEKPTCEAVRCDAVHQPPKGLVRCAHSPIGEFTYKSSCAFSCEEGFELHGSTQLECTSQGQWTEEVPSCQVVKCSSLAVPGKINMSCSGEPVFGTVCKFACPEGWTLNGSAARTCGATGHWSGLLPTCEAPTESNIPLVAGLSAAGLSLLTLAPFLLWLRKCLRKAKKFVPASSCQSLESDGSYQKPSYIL

O=C1c2c(O)cccc2Cc2cccc(O)c21
active: [10] 20 µM | [11] 4.63 µM | [13] 20 µM
not listed: [18] | [19] | [20]
inactive: all other assays above

COC(=O)[C@H]1[C@H]2C[C@@H]3c4[nH]c5cc(OC)ccc5c4CCN3C[C@H]2C[C@@H](OC(=O)c2cc(OC)c(OC)c(OC)c2)[C@@H]1OC
active: [3] 16.9 µM | [5] 16.9 µM | [6] 5.85 µM | [7] 25.8 µM | [8] 16.9 µM | [10] 24.9 µM | [12] 25.6 µM | [13] 22.5 µM
inactive: [1] | [2] | [9] | [11] | [14] | [15] | [18] | [17]

CCc1nc(N)nc(N)c1-c1ccc(Cl)cc1
not listed: [2]
inactive: all other assays above

CS(=O)(=O)c1ccc([C@@H](C[C@H]2CCC(=O)C2)C(=O)Nc2cnccn2)cc1Cl
not listed: [2]
inactive: all other assays above

CC(C)COC(=O)CCCCC(=O)OCC(C)C
not listed: [20]
inactive: all other assays above

CC1(C)C(=O)NC(=O)N1CO
not listed: [2]
inactive: all other assays above

CCCCc1nc2cccnc2n1Cc1ccc(-c2ccccc2-c2nnn[nH]2)cc1
active: [2] 21.4 µM | [11] 6.21 µM
not listed: [19]
inactive: all other assays above

O=[Si]=O
not listed: [18] | [19] | [20]
inactive: all other assays above

Oc1ccccc1O
active: [3] 1.73 µM | [5] 4.66 µM | [7] 5.45 µM | [10] 4.44 µM | [12] 9.58 µM | [13] 5.94 µM
not listed: [2]
inactive: all other assays above

Nc1nc(=S)c2[nH]cnc2[nH]1
not listed: [18] | [19] | [20]
inactive: all other assays above

O=C1CCCCC1
active: [2] 48.4 µM
inactive: all other assays above

CCN(CC)CCOc1ccc(C(=C(Cl)c2ccccc2)c2ccccc2)cc1
inactive: [1] | [2] | [19]
active: [3] 14.3 µM | [4] 18.9 µM | [5] 11.6 µM | [6] 9.04 µM | [7] 7.41 µM | [8] 10.9 µM | [9] 15.1 µM | [10] 11.7 µM | [11] 28 µM | [12] 8.24 µM | [13] 13.1 µM | [14] 27.8 µM | [15] 5.39 µM | [16] 13 µM | [17] 15.2 µM

CCCCCCCCCC[N+](C)(C)[O-]
not listed: [2]
inactive: all other assays above

CCCCCCC(CCCCCCCCCCC(=O)OCC(COC(C)=O)OC(C)=O)OC(C)=O (stereo not drawn)
active: [1] 50 µM | [4] 12.3 µM | [17] 10 µM
inactive: all other assays above
